PREPL inh = inhibitors of human prolyl oligopeptidase-like enzyme PREPL | recombinant PREPL, fluorescence polarization activity-based probe | inhibition, % at 5.96 µM | 320,000 compounds, 0.68% hits; in the data active = inhibition above about 43%;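 note: 0% = enzyme with DMSO and 100% = wells lacking enzyme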
MEKK2 WT-MEK5 = raises or lowers MEK5 binding to wildtype human MEKK2 PB1 domain; bead flow cytometry, Alexa488-MEK5 binding to MEKK2 WT; actives lie on both sides; AID 1531; binding response (% of control), % at 10 µM; Q9Y2U5; 290,000 compounds, 1.1% hits; in the data active = binding response below about 67% or above about 130%
UBC13 polyUb = human UBC13 polyubiquitination inhibition | P61088 | UBC13 polyubiquitin chain formation, TR-FRET | inhibition, % at 20 µM | 330,000 compounds, 0.47% hits | AID 485273; in the data active = inhibition above about 45%, passing the limit was not always enough
Target sequence (P61088 whole entry, looked up): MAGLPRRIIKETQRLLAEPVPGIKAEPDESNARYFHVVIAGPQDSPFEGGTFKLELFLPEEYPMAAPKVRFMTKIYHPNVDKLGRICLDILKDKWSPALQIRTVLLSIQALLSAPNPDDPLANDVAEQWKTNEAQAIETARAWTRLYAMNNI
MEKK2mut PB1 HTS = signal of MEK5 binding to mutant human MEKK2 PB1 domain; bead flow cytometry, Alexa488-MEK5 binding to MEKK2 mutant; percent response, % at 10 µM; 290,000 compounds, 0.35% hits; AID 1530; in the data active = percent response above about 24%, passing the limit was not always enough
ATG4B inh = ATG4B (human) cysteine protease inhibition | ATG4B cleavage of LC3-PLA2, NBD-HPC fluorescence, 1 h | inhibition, % at 8.33 µM | 340,000 compounds, 0.51% hits | AID 504462; in the data active = inhibition above about 40%
MEKK3 PB1 HTS = MEKK3-MEK5 PB1 interaction, increase or decrease; Q99759; bead-based flow cytometry, Alexa488-MEK5 binding to MEKK3; actives lie on both sides; 0 = blocked by unlabeled MEK5, 100 = vehicle; binding response (% of control), % at 10 µM; 290,000 compounds, 1.4% hits; AID 1529;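 active = binding response more than 3 SD above or below the average of its plate-row segment, actives on both sides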;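 note: Alexa488 bead fluorescence after subtracting the streptavidin-only scavenger bead signal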
ATG4B confirm = confirmation of human ATG4B inhibitors. shares compounds with ATG4B inh. AID 504757. inhibition, % at 8.33 µM. ATG4B protease fluorescent substrate cleavage assay. 320 compounds, 92% hits; in the data active = inhibition above about 39%
PLA2 counter = counter-screen for ATG4B inhibitors: human phospholipase A2. purified PLA2, NBD-C6-HPC fluorescence, 45 min. inhibition, % at 8.33 µM. 1,600 compounds, 66% hits. AID 588402. shares compounds with ATG4B inh; in the data active = inhibition above about 50%
Target sequence (P04054 whole entry, looked up): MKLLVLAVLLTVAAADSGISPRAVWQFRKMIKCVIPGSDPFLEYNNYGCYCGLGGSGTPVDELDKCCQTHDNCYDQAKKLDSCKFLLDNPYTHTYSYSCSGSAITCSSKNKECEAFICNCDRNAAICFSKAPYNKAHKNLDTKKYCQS
Numbers without * were called inactive; / = no result given. This is a sample that favours compounds with a hit; in the whole collection about 3.1% have one here.

SMILES	PREPL inh	MEKK2 WT-MEK5	UBC13 polyUb	MEKK2mut PB1 HTS	ATG4B inh	MEKK3 PB1 HTS	PLA2 counter	others
Cc1ccc(-n2c(C)cc(C(=O)COC(=O)c3ccc[nH]c3=O)c2C)cc1C	-2	94	-5	-2	45*	92	6
COc1ccc(C(CNC(=O)c2oc3ccc(C)cc3c2C)N2CCCCC2)cc1 (stereo not given)	12	125	11	9	2	105	/
O=C(N/N=C1\CC(c2ccccc2)Oc2ccccc21)c1ccc(O)cc1 (stereo not given)	-25	89	-12	-8	43*	99	55*
CCN1CCN(CC(=O)Nc2cc(C(F)(F)F)ccc2OCCOC)CC1	11	104	-1	0	-8	101	/
Cc1ccccc1OCC(=O)Nc1cc(S(=O)(=O)N2CCCCC2)ccc1N1CCN(C)CC1	7	105	6	6	46*	99	50*
COc1ccc(-c2noc(CNC(=O)CCN3C(=O)[C@H]4CC=CC[C@H]4C3=O)n2)cc1	5	98	-4	-1	3	103	/
Cc1nn(CCCC(=O)Nc2cc(Oc3ccccc3)cc([N+](=O)[O-])c2)c(C)c1[N+](=O)[O-]	9	107	1	6	53*	101	63*
O=C(CCNC(=O)c1ccco1)Nc1ccc(F)c(Cl)c1	0	104	-1	-1	-16	104	/
Cc1ccc(S(=O)(=O)N2CCOCC2)cc1C(=O)NC(C)CCc1ccccc1 (stereo not given)	7	/	15	/	2	/	/
CCc1ccc2oc(-c3ccc(OC)cc3)cc(=Nc3cccc(C(=O)O)c3)c2c1	-7	94	-15	-8	81*	109	80*
N#C/C(=C\c1ccc(OCC(N)=O)cc1)c1ccccc1	0	102	1	-1	45*	99	53*
CN1CCN(CCC(=O)N2c3ccccc3Sc3ccc(C(F)(F)F)cc32)CC1	1	105	-2	2	-10	98	/
Cc1ccc(C(=O)N2CCCCC2C(=O)O)cc1S(=O)(=O)N1CCCCC1 (stereo not given)	7	/	1	/	-2	/	/
CCCCSc1nnc2[nH]c(=O)cc(N)n12	8	106	-17	5	2	104	/
CC(C)(C)c1ccc(-c2nc(C#N)c(N3CCC(C(N)=O)CC3)o2)cc1	10	107	13	2	56*	105	56*
N#Cc1cnn(-c2nc(SCc3ccccc3)nc3sc4c(c23)CCCC4)c1N	4	86	-2	-2	43*	98	59*
Oc1ccc2ccccc2c1/C=N/Nc1nnc(-c2ncc[nH]2)c2ccccc12	19	102	-54	2	48*	103	39	ATG4B confirm=49*
O=C(c1cnn(C(=O)COc2ccc(Cl)cc2)c1)c1ccccc1O	1	91	8	-2	56*	102	60*
COc1ccccc1NC(=O)C(C)OC(=O)CCSc1ccc(F)cc1 (stereo not given)	1	/	7	/	4	/	/
CC1=CC2(C)C(C3C(C)=CC2(C)C(=O)C3(C)O)C(C)(O)C1=O (stereo not given)	/	/	/	/	-4	/	/
COc1ccc(CNc2ncnc3c2[nH]c2cc(OC)c(OC)cc23)cc1	41	115	29	4	-7	101	/
CC1CCCN(C(=O)c2ccc3c(=O)n(Cc4ccc5c(c4)OCO5)c(=S)[nH]c3c2)C1 (stereo not given)	-1	93	15	-6	85*	99	62*
Cc1nc2c(C(=O)NCc3ccccc3Cl)c[nH]n2c(=O)c1Cl	6	97	-10	-1	49*	101	46	ATG4B confirm=62*
COC(=O)C1=C(C)N(Cc2cccnc2)C(=O)/C1=C\c1sccc1C	9	97	-13	-10	42*	95	54*
Fc1ccc(CCNC(=S)Nc2ccc(F)c(Cl)c2)cc1	-21	96	7	-4	44*	101	46	ATG4B confirm=58*
SMILES	PREPL inh	MEKK2 WT-MEK5	UBC13 polyUb	MEKK2mut PB1 HTS	ATG4B inh	MEKK3 PB1 HTS	PLA2 counter	others
O=C(COc1ccc(Br)cc1)N1CCN(c2ncccn2)CC1	-11	/	1	/	-7	/	/
CC(Sc1nc(N)cc(N)n1)C(=O)NCCC1=CCCCC1 (stereo not given)	-1	/	-6	/	3	/	/
O=C(O)c1[nH]c2ccccc2c1C(c1cc(Cl)cc([N+](=O)[O-])c1O)c1c(C(=O)O)[nH]c2ccccc12	1	101	-49	1	58*	106	40	ATG4B confirm=30
Cn1cccc1C(=O)NC(=O)COC(=O)CC12CC3CC(CC(C3)C1)C2	-10	104	10	7	62*	105	54*
O=C(CCCn1c(=S)[nH]c2cc3c(cc2c1=O)OCO3)N1CCc2ccccc2C1	-2	96	10	-1	60*	99	63*
O=[N+]([O-])c1ccc(Nc2c3ccccc3nc3ccccc23)cc1	/	99	-38	-9	58*	105	60*
COc1ccc(C(=O)CN2C(=O)NC3(CCCCCC3)C2=O)c(OC)c1	-9	/	0	/	-8	/	/
CC1CCCC(NC(=O)/C=C/c2c(F)cccc2Cl)C1C (stereo not given)	3	/	-2	/	3	/	/
COc1ccc(/C=C/C(=O)N2CCN(S(=O)(=O)c3ccccc3)CC2)cc1OC	6	89	5	-3	-12	98	/
Cc1ccc(C2CC(C(F)F)n3ncc(C(=O)Nc4cnn(Cc5ccccc5C)c4)c3N2)cc1 (stereo not given)	6	94	8	0	54*	100	71*
S=C(NCc1ccccc1)NCc1cccc(Cl)c1	/	102	5	4	64*	105	78*
O=C(Nc1ccncc1)C1COc2ccccc2O1 (stereo not given)	1	94	6	-4	-1	87	/
CCN(Cc1ccc2c(c1)OCO2)C(=O)CSc1nc(C)nc2sc(C)c(C)c12	-8	/	4	/	58*	/	75*
Oc1ccc(C2C(c3ccccc3)=NN=C(c3ccccc3F)N2O)c(O)c1 (stereo not given)	-5	92	-2	-2	63*	95	84*
Cc1noc(/C=C/c2ccco2)c1S(=O)(=O)N1CCC(C(=O)N2c3ccccc3CC2C)CC1 (stereo not given)	-3	/	-13	/	48*	/	76*

Screens: PubChem BioAssay, several laboratories
